Assay results as given in PubChem BioAssay.
The source made the active and inactive calls.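 The calls were made as follows: active = GFP response below 50% of the DMSO control; inconclusive = fewer than 70 events counted for a yeast strain; inactive = the rest.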

Experiment: RPL19A-GFP modulators, yeast TOR pathway, confirmation, cell-based, S. cerevisiae, flow cytometry, cherry picks, mother/daughter gates (AID 2270)
Details: S. cerevisiae RPL19A-GFP strain, 3 h, at 10 µM, stronger effect = lower value, 100 = same GFP as DMSO wells
For `O=c1oc(/C=C/c2ccc([N+](=O)[O-])s2)nc2ccccc12`, the GFP response vs DMSO was 112% (inactive). In the case of `Cc1ccc(Sc2ncnc3onc(C)c23)cc1`, the GFP response vs DMSO is reported as 95.4% (inactive). For `COc1ccc(C(=O)c2no[n+]([O-])c2C(=O)c2ccc(OC)cc2)cc1`, the GFP response vs DMSO was 90.1% (inactive). For `CCN(CC)CCCN(Cc1cc2cc3c(cc2[nH]c1=O)OCO3)C(=S)Nc1ccccc1`, the GFP response vs DMSO was 87.4% (inactive). For `COc1ccc(-c2cc(C(F)(F)F)nc(N3CCOCC3)n2)cc1OC`, the GFP response vs DMSO was 100% (inactive). With `O=c1/c(=C/c2cccc3ccccc23)sc2ncnn12` the GFP response vs DMSO was 112% (inactive). In the case of `Cc1ccccc1NC(=O)c1ccccc1O`, the GFP response vs DMSO is reported as 94% (inactive). For `COc1ccccc1-c1noc(-c2cc(OC)c(OC)c(OC)c2)n1`, the GFP response vs DMSO was 97.2% (inactive).

Same assay, conditions: S. cerevisiae RPL19A-GFP strain, 3 h, measured here: daughter cell gate, at 10 µM, stronger effect = lower value, 100 = same GFP as DMSO wells
Compound `O=C(CCC(F)(F)F)N1CCC(CO)(CCc2ccccc2)CC1` has a GFP response vs DMSO of 99.8%. `O=C(Nc1cc(Sc2ccccn2)cc([N+](=O)[O-])c1)c1cccc(F)c1` gave a GFP response vs DMSO of 96.1%. Compound `CC(=O)Nc1cccc(/C(C)=N/NC(=O)c2ccccc2Cl)c1` has a GFP response vs DMSO of 97.9%. Compound `Cc1cc(Br)c2c(c1)/C(=C/C(=O)c1cccs1)C(=O)N2` has a GFP response vs DMSO of 99.1%. For `N=C1S/C(=C\c2ccco2)C(=O)N1c1nccs1`, the GFP response vs DMSO was 108%. For `Cc1cc(NC(=O)c2cccnc2Cl)ccc1NC(=O)c1cc2ccccc2o1`, the GFP response vs DMSO was 97.1%. Work on `COc1ccc2c(/C=C/c3cc[n+](C)cc3)c[nH]c2c1` yielded a GFP response vs DMSO of 106%. With `C/C(=N\NC(=O)COc1ccccc1-c1ccccc1)c1ccccn1` the GFP response vs DMSO was 99.1%. For `CC(=O)c1cc(NC(=O)c2ccc(C)cc2)c(=O)oc1C`, the GFP response vs DMSO was 97.5%. For `O=C(Cc1ccc(Cl)cc1)NNC(=S)NC(=O)c1cccs1`, the GFP response vs DMSO was 104%. With `COc1ccc(NC(=O)Nc2ccon2)c(OC)c1` the GFP response vs DMSO was 102%. Work on `O=S(=O)(c1ccc(Oc2ccc(Br)cc2)cc1)N1CCOCC1` yielded a GFP response vs DMSO of 102%. Compound `Cc1cccn2c(=O)c(/C=C(\C#N)C(=O)NCc3ccco3)c(N3CCCC(C)C3)nc12` (stereo not drawn) has a GFP response vs DMSO of 99.1%. With `CCS(=O)(=O)Nc1cccc(C2=NN(S(C)(=O)=O)C(c3ccccc3)C2)c1` (stereo not drawn) the GFP response vs DMSO was 101%. Work on `Cc1ccc(C(C(=O)NC2CCCCC2)N(CCCN2CCOCC2)C(=O)c2snc(C(N)=O)c2N)cc1` (stereo not drawn) yielded a GFP response vs DMSO of 102%. `O=C(O)C1CCN(S(=O)(=O)c2ccc(Oc3ccccc3)cc2)CC1` showed a GFP response vs DMSO of 98.3%. With `CCCC(=O)Nc1ccc(C(=O)/C=C/c2ccc(SC)cc2)cc1` the GFP response vs DMSO was 98.1%. `Cc1cccc(CS(=O)(=O)c2ncc(Cl)c(C(=O)NCc3ccc4c(c3)OCO4)n2)c1` showed a GFP response vs DMSO of 99%. Work on `Cc1nnc(NC(=O)c2ccc(S(=O)(=O)N(C)Cc3ccccc3)cc2)o1` yielded a GFP response vs DMSO of 98.1%. `Clc1cnc(N/N=C/c2cccs2)c(Cl)c1` showed a GFP response vs DMSO of 100%. `CC1CCCN(CCCNC(=O)C2CCN(S(=O)(=O)N3CCC4(CC3)OCCO4)CC2)C1` (stereo not drawn) showed a GFP response vs DMSO of 96.1%. `Clc1ccc(OCCn2cnc3ccccc32)c(Cl)c1` showed a GFP response vs DMSO of 82.3%. For `O=C(O)c1ccn2c(C(=O)c3ccccc3)c(-c3ccccc3)cc2c1`, the GFP response vs DMSO was 88.6%. `CC(=O)Oc1ccc(N2C(=O)C3C4C=CC(CO)(O4)C3C2=O)cc1` (stereo not drawn) gave a GFP response vs DMSO of 104%. With `COc1ccc(/C=C/C(=O)c2ccc(Cl)cc2)c(OC)c1` the GFP response vs DMSO was 98.9%. With `O=C(CN1C(=O)c2cccc3cccc(c23)C1=O)N1CCCCCC1` the GFP response vs DMSO was 101%. Compound `COC(=O)c1ccc(CS(=O)(=O)c2ccc(F)cc2)o1` has a GFP response vs DMSO of 98.1%. In the case of `O=C(c1cccc(COCC(F)(F)C(F)F)c1)N1CCN(c2ccccc2)CC1`, the GFP response vs DMSO is reported as 101%. With `COc1ccccc1N=Cc1nc(-c2ccccc2)oc1OC(C)=O` the GFP response vs DMSO was 96.9%. With `CNC(=O)c1c(O)c2cccc3c2n(c1=O)CC3` the GFP response vs DMSO was 99.1%. In the case of `O=[N+]([O-])c1cc(S(=O)(=O)C(F)(F)F)ccc1Sc1nc2ccccc2s1`, the GFP response vs DMSO is reported as 95.1%. Compound `CN(C)c1ccc(/C=C/c2cc[n+](C)cc2)cc1` has a GFP response vs DMSO of 109%. Compound `O=c1oc(/C=C/c2ccc([N+](=O)[O-])s2)nc2ccccc12` has a GFP response vs DMSO of 113%. `Cc1ccc(Sc2ncnc3onc(C)c23)cc1` gave a GFP response vs DMSO of 95.7%. `COc1ccc(C(=O)c2no[n+]([O-])c2C(=O)c2ccc(OC)cc2)cc1` showed a GFP response vs DMSO of 83.3%. In the case of `CCN(CC)CCCN(Cc1cc2cc3c(cc2[nH]c1=O)OCO3)C(=S)Nc1ccccc1`, the GFP response vs DMSO is reported as 74.2%. In the case of `COc1ccc(-c2cc(C(F)(F)F)nc(N3CCOCC3)n2)cc1OC`, the GFP response vs DMSO is reported as 100%. In the case of `O=c1/c(=C/c2cccc3ccccc23)sc2ncnn12`, the GFP response vs DMSO is reported as 113%. `Cc1ccccc1NC(=O)c1ccccc1O` gave a GFP response vs DMSO of 92.9%. `COc1ccccc1-c1noc(-c2cc(OC)c(OC)c(OC)c2)n1` showed a GFP response vs DMSO of 96.4%.
